Measured values reported in PubChem BioAssay (NCATS).
Records with an inconclusive call do not appear. Active and inactive are the calls of the source. The call rests on the fitted dose curve; in most records, active means well fitted curve in the direction sought with a large enough effect; inconclusive means small, poorly fitted or top-dose-only effect, or another doubt; inactive means no such curve, though single readings can be large; an effect the other way counts as inactive or inconclusive.

Legend:
[1] = Quantitative High-Throughput drug screen in 47 multiple myeloma cell lines against the NCATS MIPE library collection: FR4_PLB cell viability assay (AID 1918924; further: nearly all actives have a fitted effect of over 35% in size; further: potency means the concentration at half of the fitted maximal effect)
Procedure, shortened: (§1)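 Myeloma cell lines, 500 cells per well, exposed to MIPE 4.0 library compounds for 48 h at 37C, 5% CO2. Viability from ATP by CellTiter-Glo luminescence; normalised to DMSO (100%) and media-only (0%) wells.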

[2] = Quantitative High-Throughput drug screen in 47 multiple myeloma cell lines against the NCATS MIPE library collection: Delta47_JCRB cell viability assay (AID 1918925; further: nearly all actives have a fitted effect of over 45% in size; further: potency means the concentration at half of the fitted maximal effect)
Procedure, shortened: (§2)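 Steps: seed 500 cells per well; pin-transfer MIPE 4.0 library; incubate 48 h at 37C, 5% CO2, humidified; add CellTiter-Glo, 5 min room temperature; read luminescence.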

[3] = Quantitative High-Throughput drug screen in 47 multiple myeloma cell lines against the NCATS MIPE library collection: EJM_DSMZ cell viability assay (AID 1918926; further: nearly all actives have a fitted effect of over 30% in size; further: potency means the concentration at half of the fitted maximal effect)
Procedure, shortened: as §2

[4] = Quantitative High-Throughput drug screen in 47 multiple myeloma cell lines against the NCATS MIPE library collection: KMM1_JCRB cell viability assay (AID 1918960); further: nearly all actives have a fitted effect of over 30% in size; further: potency means the concentration at half of the fitted maximal effect
Procedure, shortened: (§3)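 Myeloma cells, 500 per well, were exposed to MIPE 4.0 drugs by pin transfer for 48 h at 37 °C, 5% CO2. Viability was read as ATP luminescence with CellTiter-Glo, normalised to DMSO-only (100%) and medium-only (0%) wells.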

[5] = Quantitative High-Throughput drug screen in 47 multiple myeloma cell lines against the NCATS MIPE library collection: Karpas417_ECACC cell viability assay (AID 1918961); conditions: Karpas417 myeloma viability, CellTiter-Glo ATP luminescence, 48 h; viability (% of DMSO): at 45.8 µM (top of the series); further: potency means the concentration at half of the fitted maximal effect
Procedure, shortened: as §1

[6] = Quantitative High-Throughput drug screen in 47 multiple myeloma cell lines against the NCATS MIPE library collection: JIM3_ECACC cell viability assay (AID 1918963; further: nearly all actives have a fitted effect of over 35% in size; further: potency means the concentration at half of the fitted maximal effect)
Procedure, shortened: as §1

[7] = Quantitative High-Throughput drug screen in 47 multiple myeloma cell lines against the NCATS MIPE library collection: H1112_PLB cell viability assay (AID 1918967; further: nearly all actives have a fitted effect of over 30% in size; further: potency means the concentration at half of the fitted maximal effect)
Procedure, shortened: as §2

[8] = Quantitative High-Throughput drug screen in 47 multiple myeloma cell lines against the NCATS MIPE library collection: ARP1_JJKsccF8 cell viability assay (AID 1918928; further: nearly all actives have a fitted effect of over 40% in size; further: potency means the concentration at half of the fitted maximal effect)
Procedure, shortened: as §3

[9] = Quantitative High-Throughput drug screen in 47 multiple myeloma cell lines against the NCATS MIPE library collection: Karpas620_DSMZ cell viability assay (AID 1918959); further: nearly all actives have a fitted effect of over 30% in size; further: potency means the concentration at half of the fitted maximal effect
Procedure, shortened: as §1

[10] = Quantitative High-Throughput drug screen in 47 multiple myeloma cell lines against the NCATS MIPE library collection: JIM1_ECACC cell viability assay (AID 1918964; further: potency means the concentration at half of the fitted maximal effect)
Procedure, shortened: as §2

[11] = Quantitative High-Throughput drug screen in 47 multiple myeloma cell lines against the NCATS MIPE library collection: Karpas25_ECACC cell viability assay (AID 1918968; further: nearly all actives have a fitted effect of over 35% in size; further: potency means the concentration at half of the fitted maximal effect)
Procedure, shortened: as §2

[12] = Quantitative High-Throughput drug screen in 47 multiple myeloma cell lines against the NCATS MIPE library collection: KHM11_PLB cell viability assay (AID 1918962); further: nearly all actives have a fitted effect of over 35% in size; further: potency means the concentration at half of the fitted maximal effect
Procedure, shortened: as §1

[13] = Quantitative High-Throughput drug screen in 47 multiple myeloma cell lines against the NCATS MIPE library collection: JJN3_DSMZ cell viability assay (AID 1918966; further: nearly all actives have a fitted effect of over 50% in size; further: potency means the concentration at half of the fitted maximal effect)
Procedure, shortened: as §2

[14] = Quantitative High-Throughput drug screen in 47 multiple myeloma cell lines against the NCATS MIPE library collection: ARD_JJKsccE7 cell viability assay (AID 1918929; further: potency means the concentration at half of the fitted maximal effect)
Procedure, shortened: as §2

[15] = Quantitative High-Throughput drug screen in 47 multiple myeloma cell lines against the NCATS MIPE library collection: INA6_PLB cell viability assay (AID 1918965; further: nearly all actives have a fitted effect of over 55% in size; further: potency means the concentration at half of the fitted maximal effect)
Procedure, shortened: as §1

[16] = Quantitative High-Throughput drug screen in 47 multiple myeloma cell lines against the NCATS MIPE library collection: AMO1_DSMZ cell viability assay (AID 1918927; further: nearly all actives have a fitted effect of over 30% in size)
Procedure, shortened: as §2

Measured: Potency

CC(C)NCC(O)c1ccc(NS(C)(=O)=O)cc1 (stereo unspecified)
inactive: [1] | [2] | [3] | [4] | [5] | [6] | [7]

CCN(C)C(=O)Oc1cccc([C@H](C)N(C)C)c1
inactive: [1] | [2] | [3] | [8] | [6] | [10] | [7] | [11]
active: [9] 0.0332 µM

CCN(CC)CC#CCOC(=O)C(O)(c1ccccc1)C1CCCCC1 (stereo unspecified)
inactive: [1] | [2] | [3] | [6] | [7]

Cc1cccc(Nc2ccncc2S(=O)(=O)NC(=O)NC(C)C)c1
inactive: [1] | [2] | [3] | [8] | [4] | [12] | [6] | [10] | [7] | [11]
active: [13] 20.9 µM

CC(N)C12CC3CC(CC(C3)C1)C2 (stereo unspecified)
inactive: [1] | [2] | [3] | [14] | [4] | [6] | [13] | [7] | [11]

CCn1cc(C(=O)O)c(=O)c2cc(F)c(N3CCN(C)CC3)cc21
inactive: [1] | [2] | [3] | [5] | [6] | [7] | [11]

O=S(=O)(O)CCS
inactive: [1] | [2] | [3] | [8] | [4] | [15] | [7]

Cc1ccnc2c1NC(=O)c1cccnc1N2C1CC1
active: [2] 20.9 µM
inactive: [1] | [3] | [8] | [13]

CCOCC(O)COc1ccc(NC(=O)CC[S+](C)C)cc1 (stereo unspecified)
inactive: [1] | [2] | [3] | [8] | [14] | [9] | [4] | [6] | [13] | [7] | [11]

CN(C)c1ccc(C(=C2C=CC(=[N+](C)C)C=C2)c2ccc(N(C)C)cc2)cc1
active: [1] 0.132 µM | [2] 0.0105 µM | [3] 0.148 µM | [8] 0.166 µM | [14] 0.526 µM | [10] 0.105 µM | [15] 0.0093 µM | [13] 0.0187 µM | [7] 0.0372 µM | [11] 0.0118 µM

O=C(O)CSCC(=O)NC1CCSC1=O (stereo unspecified)
inactive: [1] | [2] | [3] | [8] | [14] | [9] | [6] | [13] | [7] | [11]

Nc1[nH]c(=O)ncc1F
inactive: [1] | [2] | [3] | [8] | [9] | [4] | [6] | [13] | [7] | [11]

NCCCC(O)(P(=O)(O)O)P(=O)(O)O
active: [11] 16.6 µM
inactive: [1] | [2] | [3] | [16] | [4] | [5] | [6]

COC(=O)Nc1nc2ccc(C(=O)c3ccccc3)cc2[nH]1
active: [1] 0.296 µM | [2] 1.66 µM | [3] 4.69 µM | [8] 0.743 µM | [6] 2.96 µM | [13] 2.64 µM | [7] 2.64 µM | [11] 3.72 µM

COC(c1ccccc1)(c1ccccc1)[C@H](Oc1nc(C)cc(C)n1)C(=O)O
inactive: [1] | [2] | [3] | [8] | [14] | [9] | [4] | [5] | [12] | [6] | [7] | [11]

COc1ncnc(NS(=O)(=O)c2ccc(N)cc2)c1OC
inactive: [1] | [2] | [3] | [16] | [9] | [5] | [6] | [7]

CC(C)OC(=O)C(C(=O)OC(C)C)=C1SC=CS1
inactive: [1] | [2] | [3] | [8] | [9] | [6] | [10] | [13] | [7] | [11]

COc1cc2nc(N3CCCN(C)CC3)nc(NC3CCN(Cc4ccccc4)CC3)c2cc1OC
active: [1] 5.26 µM | [2] 2.09 µM | [3] 9.35 µM | [8] 8.33 µM | [14] 8.33 µM | [9] 3.72 µM | [4] 7.43 µM | [5] 2.35 µM | [6] 9.35 µM | [10] 7.43 µM | [15] 2.35 µM | [13] 16.6 µM | [7] 5.9 µM | [11] 5.26 µM

O=C(O)c1cc(=O)[nH]c(=O)[nH]1
inactive: [1] | [2] | [3] | [14] | [9] | [4] | [5] | [6] | [7] | [11]

OCc1ccc(-c2nn(Cc3ccccc3)c3ccccc23)o1
active: [2] 20.9 µM | [12] 2.64 µM | [11] 9.35 µM
inactive: [1] | [3] | [8] | [4] | [6]

C[C@@H]1C[C@H]2[C@@H]3CCC4=CC(=O)C=C[C@]4(C)[C@@]3(Cl)[C@@H](O)C[C@]2(C)[C@@]1(OC(=O)c1ccco1)C(=O)CCl
active: [1] 26.4 µM | [2] 2.96 µM | [3] 4.69 µM | [9] 16.6 µM | [5] 8.33 µM | [12] 9.35 µM | [6] 9.35 µM | [13] 2.35 µM | [7] 5.26 µM

Cc1cccc(N(C)C(=S)Oc2ccc3ccccc3c2)c1
active: [14] 20.9 µM
inactive: [1] | [2] | [3] | [8] | [6] | [13] | [7]
